Hits are enriched below; roughly 2.3% of the tested compounds scored in any of these assays.
CHO-K1 Ca antag – M1 antagonist counterscreen hit in parental CHO-K1 cells | ATP-induced calcium, Fluo-8 fluorescence | inhibition, % at 3 µM | AID 602250 | actives 0.6% (n = 360,000);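 active means inhibition above a per-plate cutoff, the plate's mean sample inhibition plus 3 SD, cut at about 24% in these data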
CHRM1 antagonist – human M1 muscarinic receptor antagonists, primary screen, CHO-K1 cells, Fluo-8 calcium fluorescence, 1536-well; actives 1.3% (n = 360,000); AID 588852, 2011; CHO-K1 hM1, ACh EC80 antagonist; inhibition, % at 3 µM; Muscarinic acetylcholine receptor M1 (Homo sapiens), P11229;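 active means percent inhibition above its own plate's cutoff, namely the mean of that plate's compound wells plus 3 SD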;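 further: peak over basal fluorescence ratio during 140 s after agonist addition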
Target sequence (P11229 whole entry, looked up): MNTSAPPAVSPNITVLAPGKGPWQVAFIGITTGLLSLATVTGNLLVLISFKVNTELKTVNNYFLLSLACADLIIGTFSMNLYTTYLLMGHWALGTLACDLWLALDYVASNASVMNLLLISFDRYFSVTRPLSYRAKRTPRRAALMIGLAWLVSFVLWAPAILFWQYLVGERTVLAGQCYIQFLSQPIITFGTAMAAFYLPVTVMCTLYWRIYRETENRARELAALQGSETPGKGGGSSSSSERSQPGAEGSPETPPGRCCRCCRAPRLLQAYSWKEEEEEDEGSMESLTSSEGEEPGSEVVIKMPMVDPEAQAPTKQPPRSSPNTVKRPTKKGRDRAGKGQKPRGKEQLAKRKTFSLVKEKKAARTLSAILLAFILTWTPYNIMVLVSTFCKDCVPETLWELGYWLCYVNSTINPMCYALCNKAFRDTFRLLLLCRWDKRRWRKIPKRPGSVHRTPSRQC
CHO-K1 Ca PAM – nonselective calcium activators in parental CHO-K1 cells, primary screen, counter-screen for M1 PAM project, cell-based, Fluo-8 calcium fluorescence, full deck, 1536-well. ATP EC20; 0% at ATP EC20, 100% at ATP max. activation, % at 3 µM. actives 0.02% (n = 360,000). AID 602247, 2012;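 active means activation above the run cutoff, the mean activation of all test compounds plus 3 SD, cut at about 40% in these data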;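 further: peak over basal fluorescence ratio in a 140 s read after ATP addition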
M1 ag parental – counter-screen for M1 agonists: effect in parental CHO-K1 cells; actives 0.48% (n = 360,000); Fluo-8 calcium fluorescence; scaled to maximal ATP response, vehicle zero; activation, % at 3 µM; in the data active means activation above about 15%;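 further: untransfected CHO-K1 host cells lacking M1 receptor as counterscreen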
M1 PAM – human M1 muscarinic receptor positive allosteric modulators, primary screen, CHO-K1 cells, Fluo-8 calcium fluorescence, 1536-well. AID 588819, 2011. actives 0.088% (n = 360,000). CHO-K1 hM1, ACh EC20; 0% = ACh EC20, 100% = maximal ACh. activation, % at 3 µM. Muscarinic acetylcholine receptor M1 (Homo sapiens), P11229; in the data active means activation above about 19%, passing the limit was not always enough
M1 ag – human M1 muscarinic receptor agonists, primary screen, Fluo-8 calcium fluorescence, CHO-K1 cells, HTS | Muscarinic acetylcholine receptor M1 (Homo sapiens), P11229 | AID 588814, 2011 | actives 0.33% (n = 360,000) | activation, % at 3 µM | CHO-K1 hM1, agonist mode; 0% DMSO, 100% acetylcholine EC100;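 active means activation above the run's mean compound activation plus 3 SD, cut at about 16% in these data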;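 further: peak over basal fluorescence ratio within a 140 s kinetic read after compound addition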
Of the large screens only hits and unclear results are named; the others gave an inactive call.

CC(C)=CCCC(C)CN(C)CCc1ccccn1 (stereo not drawn)	CHRM1 antagonist 41.7
COC1OC(CO)C(O)C(O)C1O (stereo not drawn)	none
O=C(COC(=O)/C=C/c1cccc(F)c1)Nc1ccc(Cl)cn1	none
CC1=C(C(=O)Nc2ccc(F)cc2)C(c2ccncc2)C2=C(CCCC2=O)N1 (stereo not drawn)	CHO-K1 Ca antag 24
COC(=O)c1ccc(OC)c(CSc2nnc(COc3ccc(Cl)cc3)o2)c1	CHO-K1 Ca antag 24
O=C(Nc1ccccc1)c1cc(C2CCCN(C(=O)C3CC3)C2)on1 (stereo not drawn)	none
Cc1ccc2c(=O)c(CN3CCCCCC3)c(C)[nH]c2c1C	CHRM1 antagonist 72
CC(=O)c1ccc(N2CCN(S(=O)(=O)c3cccc4nsnc34)CC2)cc1	CHO-K1 Ca antag 24.2
c1ccc(-c2nn3c(C4CCCCC4)nnc3s2)cc1	CHO-K1 Ca antag 25.5
CCC(C)N1CCNCC1 (stereo not drawn)	CHO-K1 Ca antag 25.1
COc1ccc(NC(=O)C2Cc3c(-c4ccc5c(c4)OCO5)ccnc3O2)cc1 (stereo not drawn)	none
COc1ccccc1CNS(=O)(=O)c1ccc2c(c1)CC(C)N2C(=O)C1CCC1 (stereo not drawn)	CHO-K1 Ca antag 31
O=C(CN1CCN(S(=O)(=O)c2ccccc2)CC1)Nc1ccccc1C(=O)NC1CC1	none
N#Cc1c(N)[nH]c(=S)c(C#N)c1-c1ccccc1	CHO-K1 Ca antag 24
CNc1cc(-c2cccc(OC)c2F)nc2ccnn12	none
O=[N+]([O-])c1ccc(CS(=O)(=O)c2ccc(Cl)cc2)cc1	CHRM1 antagonist 41
Cc1c(NC(=O)COC(=O)c2c3c(nc4ccccc24)CCCC3)c(=O)n(-c2ccccc2)n1C	none
O=C(CCC(F)(F)F)N1CCCC(N2CCN(c3cccc(Cl)c3)CC2)C1 (stereo not drawn)	none
CN(C)c1ccc(-c2nnc(-c3ccccc3F)o2)cc1	M1 ag parental 19
CC(C)(C)c1ccc(-n2ncc3c2CCCC3NC(=O)c2ccncc2)cc1 (stereo not drawn)	CHRM1 antagonist 61.8
Cc1ccc(C2(C)NC(=O)N(CC(=O)Nc3ccc4c(c3)OCO4)C2=O)cc1 (stereo not drawn)	none
O=S(=O)(Nc1ccc(F)cc1)c1ccc(S(=O)(=O)N2CCOCC2)cc1	M1 ag parental 34, M1 ag 24
NC(=O)c1nsc(C(=O)N(CC(=O)NC2CCCC2)Cc2ccc3c(c2)OCO3)c1N	none
CN1CCN(CCc2nc3cc(NC(=O)COc4ccc(Cl)cc4)ccc3n2C)CC1	CHO-K1 Ca antag 26
CCN1CCN(c2nc3c(c(=O)[nH]c(=O)n3C)n2CCSc2nc3ccccc3s2)CC1	M1 ag 29.9
Cc1ncc(C[n+]2csc(CCOC(=O)C34CC5CC(CC(C5)C3)C4)c2C)c(N)n1	none
O=C(Nc1ccc(S(=O)(=O)N2CCCCC2)cc1)c1ccccc1Cl	none
O=C(C[C@H]1C/C=C\CC[C@H](Cc2ccc(F)cc2)C(=O)O[C@@H](c2ccccc2)CNC1=O)N[C@@H](CO)Cc1ccccc1	none
O=C(Cc1ccccc1F)c1ccc(O)cc1O	M1 ag parental 19.4
CC(=O)c1ccc(S(=O)(=O)N2CCN(CC(=O)Nc3ccccc3C(=O)NC3CC3)CC2)cc1	CHRM1 antagonist 37
COc1ccc(CNC(=O)C2CCN(S(=O)(=O)c3cccc4nonc34)CC2)cc1	none
O=C1/C(=C\c2ccc(O)cc2)SC(=S)N1c1cccnc1	M1 ag parental 17, M1 ag 17
CN1CCS/C1=C/C=C1\SC(=S)N(CC(=O)O)C1=O	M1 ag parental 26, M1 ag 16
CCOC(=O)c1c(C)[nH]c(C(=O)CN2C(=O)NC(C)(c3ccc(C)cc3)C2=O)c1C (stereo not drawn)	M1 ag parental 19, M1 ag 22
CCN1CCN(CC(=O)N2N=C(c3cccs3)CC2c2ccc(C)cc2)C(=O)C1=O (stereo not drawn)	none
Cc1ccccc1OCc1nc2ccccc2c(=O)n1/N=C/c1cn[nH]c1-c1ccccc1	CHRM1 antagonist 29.1
CN(C(=O)COC(=O)CN1C(=O)c2cccc([N+](=O)[O-])c2C1=O)c1ccccc1	M1 PAM 28.1
O=C(CC12CC3CC(CC(Br)(C3)C1)C2)NC1CCCC1	CHRM1 antagonist 55
O=C(Nc1ccc(S(=O)(=O)N2CCCC2)cc1)C1CCN(S(=O)(=O)c2ccc(F)cc2)CC1	M1 ag 17
CN(C(=O)c1cccc(NC(=O)Cc2cccc([N+](=O)[O-])c2)c1)C1CC1	none
CC(=O)Nc1ccc(NS(=O)(=O)c2ccc(-c3cnc(C4CC4)o3)cc2)cc1	none
O=C(O)CC(NS(=O)(=O)Cc1ccccc1)c1cccc([N+](=O)[O-])c1 (stereo not drawn)	none
CC1(C)CC(C(CCN(Cc2ccccc2)C(=O)c2ccco2)c2ccc(F)cc2)CCO1 (stereo not drawn)	CHRM1 antagonist 36.1
O=C(Nc1cccc(Cl)c1)Nc1ccc(Br)cc1F	CHRM1 antagonist 32.6
COCCNC(=O)C1CCCN(Cc2ccccc2-c2ccccc2)CC1 (stereo not drawn)	none
C=C1c2cc3c(cc2NC(=S)N1Cc1ccccc1)OCO3	none
CC(=O)N1c2ccc(S(=O)(=O)N3CCCC3C(=O)Nc3ccc(C)cc3)cc2CC1C (stereo not drawn)	none
CC(CN1CCCCC1)OC(=O)c1ccco1 (stereo not drawn)	none
COc1ccc(NC(=O)c2cccc(S(=O)(=O)Nc3ccc(Br)cc3)c2)cn1	M1 ag parental 16
Cc1nc2ccc(NC(=S)NC3CC3)cc2nc1C	CHO-K1 Ca antag 27
CC(C)Cn1c(N)c(C(=O)COC(=O)c2c(O)c(Cl)cc(Cl)c2Cl)c(=O)n(C)c1=O	M1 PAM 28.0
COc1cccc(-c2cnc(C(O)c3ccc(Cl)cc3C)[nH]2)c1 (stereo not drawn)	none
CCOCCCNc1nc2c(c(=O)[nH]c(=O)n2C)n1CCCc1ccccc1	CHO-K1 Ca antag 26

Compound activity as filed in PubChem BioAssay.
